# Measurements from PubChem BioAssay AID2661 (Broad Institute, 2010).
# In all, about 320,000 compounds went through this assay and about 240 (0.075%) were called active. Only a selection was taken, and actives are over-represented in it overall. Unmarked numbers belong to inactive results.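 The calls were made as follows: active = inhibition at or above 25%, using the most active replicate where run in duplicate; inactive = inhibition below 25%.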
# Molecular target: Serine/threonine-protein kinase 33 (Homo sapiens) (UniProt Q9BYT3)
# Assay: STK33 phosphorylation of MBP blockers – biochemical, ADP-Glo luminescence, homogeneous, cell-free, primary screen (AID 2661)
# Conditions: purified STK33, MBP phosphorylation, at 10 µM, hits give high values
# Chain of Serine/threonine-protein kinase 33 (Homo sapiens) (Q9BYT3 whole entry, looked up): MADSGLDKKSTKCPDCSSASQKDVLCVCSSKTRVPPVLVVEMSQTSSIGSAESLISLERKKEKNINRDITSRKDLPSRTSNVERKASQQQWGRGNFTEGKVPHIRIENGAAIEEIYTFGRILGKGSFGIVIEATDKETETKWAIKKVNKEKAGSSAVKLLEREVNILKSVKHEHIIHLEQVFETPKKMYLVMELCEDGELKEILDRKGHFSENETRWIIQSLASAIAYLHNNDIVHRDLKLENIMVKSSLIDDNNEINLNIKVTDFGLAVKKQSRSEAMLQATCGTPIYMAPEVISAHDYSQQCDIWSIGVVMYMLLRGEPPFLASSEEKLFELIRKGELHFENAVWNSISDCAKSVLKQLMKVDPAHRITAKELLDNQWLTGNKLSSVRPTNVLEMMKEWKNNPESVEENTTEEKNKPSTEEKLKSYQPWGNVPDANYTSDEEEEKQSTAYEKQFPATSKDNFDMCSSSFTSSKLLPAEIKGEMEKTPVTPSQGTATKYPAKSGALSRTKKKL
row,Structure (SMILES),inhibition
1,COc1ccc2[nH]c(C(=O)N/N=C/c3cc(OC)c(OC)c(OC)c3)cc2c1,2.65%
2,Cn1c(N)c(C(=O)COC(=O)c2cccc(S(=O)(=O)N3CCOCC3)c2)c(=O)n(C)c1=O,-0.402%
3,C[C@H](CO)N1C[C@H](C)[C@H](CN(C)C(=O)Nc2ccc(C(F)(F)F)cc2)Oc2c(NC(=O)c3ccncc3)cccc2C1=O,-1.64%
4,COc1ccccc1C(=O)COC(=O)COc1ccc(C#N)cc1,5.03%
5,CC(Oc1ccc2c(-c3ccccc3)cc(=O)oc2c1)C(=O)NC(Cc1c[nH]c2ccccc12)C(=O)O (stereo not given),-3%
6,Oc1ccc(N=Cc2c(O)ccc3ccccc23)cc1,57.4% (active)
7,C[C@H]1COC(=O)[C@H](CC(=O)OC(C)(C)C)C/C=C\C[C@@H](CC(=O)N[C@H](CO)Cc2ccccc2)C(=O)N1,0.871%
8,CCN(CC(=O)NCc1ccc(F)cc1)S(=O)(=O)c1ccc(Cl)s1,0.0366%
9,O=C(OCCN1C(=O)c2ccccc2C1=O)[C@@H]1CC(O)CN1S(=O)(=O)c1ccccc1[N+](=O)[O-] (stereo not given in full),-1.85%
10,CN(CC(=O)Nc1ccc(C(N)=O)cc1)S(=O)(=O)c1ccc2c(c1)OCCO2,-0.492%
11,COC(=O)[C@]1(CC(C)C)N[C@H](c2ccc(SC3CCCCC3)cc2)[C@@H]2C(=O)N(C)C(=O)[C@@H]21,-0.318%
12,CC(=O)NC(CC(=O)Nc1ccc(S(=O)(=O)N2CCOCC2)cc1)c1ccccc1 (stereo not given),2.28%
13,Cn1cncc1C#Cc1c(-c2ccsc2)sc2ccccc12,0.202%
14,CCN(C[C@H]1N[C@@](Cc2ccccc2)(C(=O)OC)[C@H]2C(=O)N(Cc3ccccc3)C(=O)[C@@H]12)C(=O)c1ccc(C)cc1,-0.0719%
15,C=CC[C@H](CC(=O)N(CCO)Cc1ccccc1)C(=O)N[C@@H](COC(=O)[C@@H](CC=C)Cc1ccc(F)cc1)Cc1ccccc1,-2.76%
16,CCCc1cc(=O)[nH]c(SCC(=O)Nc2ccc(S(=O)(=O)N3CCCC3)cc2)n1,-1.05%
17,O=C(CCc1ccc(S(=O)(=O)N2CCOCC2)cc1)OCC(=O)c1ccc(Br)cc1,2.88%
18,CC(OC(=O)c1c(F)cccc1F)C(=O)NCCC1=CCCCC1 (stereo not given),-0.382%
19,CC1CCCCC1NC(=O)Cn1cnc2c1c(=O)n(C)c(=O)n2C (stereo not given),1.66%
20,COc1ccc(S(=O)(=O)N2CCOCC2)cc1NC(=O)CSc1nnc(NC2CC2)s1,-0.646%
21,CC(C)NC(=O)Nc1cccc2c1O[C@H](CN(C)S(=O)(=O)c1cccs1)[C@@H](C)CN([C@H](C)CO)C2=O,-0.082%
22,O=C(Cn1cc(C(F)(F)F)ccc1=O)Nc1ccc2c(c1)OCCO2,-0.216%
23,CC1CCN(C2=NC(=O)/C(=C/c3cn[nH]c3-c3ccccc3)S2)CC1,0.902%
24,CSCCC1NC(=O)N(CC(=O)Nc2cccc(S(=O)(=O)N3CCCCCC3)c2)C1=O (stereo not given),-1.42%
25,OCCCNc1nccc(-c2cc(Nc3cccc(Cl)c3)ncn2)n1,5.41%
26,CC1CCN(C2=NC(=O)/C(=C/c3ccc(O)cc3)S2)CC1,25.8% (active)
27,COc1ccc(C(=O)COC(=O)c2c(C)noc2C)cc1Cl,0.472%

row,Structure (SMILES),inhibition
1,COc1cccc(NC(=O)COc2cccnc2[N+](=O)[O-])c1,-0.0978%
2,O=[N+]([O-])c1ccc(N=Cc2c(O)ccc3ccccc23)cc1,-0.767%
3,COc1ccc(CNc2nc(NCc3ccc(OC)cc3)c3ncn(C4CCCC4)c3n2)cc1,-0.00506%
4,O=C(NNS(=O)(=O)c1c(F)cc(F)c(Cl)c1F)C12CC3CC(CC(C3)C1)C2,0.0785%
5,COc1ccc2sc(-c3ccc(S(C)(=O)=O)cc3)c(C#Cc3cncn3C)c2c1,-0.341%
6,C[C@H](CO)N1C[C@H](C)[C@@H](CN(C)C(=O)NC2CCCCC2)Oc2ccc(NC(=O)c3ccncc3)cc2C1=O,0.225%
7,CC(C)n1cnc2c(Nc3cccc(Cl)c3)nc(N(CCO)CCCO)nc21,55.5% (active)
8,COc1ccc(-c2sc3ccccc3c2-c2ccc(OCCN3CCOCC3)cc2)cc1,-0.928%
9,Cc1ccc(C(=O)Nc2ccc3c(c2)OCCO3)cc1S(=O)(=O)N1CCOCC1,-0.304%
10,CCn1c(/C=C/c2ccc([N+](=O)[O-])o2)nc2ccccc2c1=O,84.6% (active)
11,O=C(NNC(=O)c1ccc(Cl)nc1)c1ccc(Br)cc1,-0.906%
12,COc1cc(OC)cc(-c2cc3ccc(F)cc3cn2)c1,1.46%
13,Cc1ccc(S(=O)(=O)N2[C@@H](c3ccc(Br)cc3)C(C(=O)O)=C[C@H]2CC2CCCC2)cc1,-2.01%
14,CN=C(Nc1cccc(S(=O)(=O)N2CCOCC2)c1)c1ccccc1,-1.05%
15,O=C(COC(=O)c1ccc(O)cc1O)c1ccc2c(c1)OCCO2,1.53%
16,Cc1noc(C)c1C(=O)OC(C)C(=O)Nc1ccc2c(c1)OCO2 (stereo not given),-2.76%
17,Cc1ccc(CNC(=O)COC(=O)C2CCC2)cc1,-0.167%
18,COc1ccc(CCNC(=O)COC(=O)c2cnc(Cl)c(Cl)c2)cc1,0.375%
19,COc1ccc(C2=Nn3c(nnc3-c3ccccc3OC)SC2)cc1OC1CCCC1,0.928%
20,COC(=O)[C@]1(Cc2ccccc2)N[C@H](CN(C)S(=O)(=O)c2ccc(F)cc2)[C@@H]2C(=O)N(Cc3ccccc3)C(=O)[C@@H]21,0.777%
21,O=C(CN1C(=O)c2ccc([N+](=O)[O-])cc2C1=O)Nc1nnc(C2CC2)s1,-0.729%
22,CC1CN(C(=O)c2ccc([N+](=O)[O-])s2)CC(C)O1 (stereo not given),-2.19%
23,CN(Cc1ccc(F)cc1)C(=O)CN1C(=O)c2ccccc2S1(=O)=O,-1.27%
24,O=C(N[C@@H]1C/C=C\C[C@@H](CC(=O)N(CCO)Cc2ccccc2)C(=O)N[C@H](Cc2ccccc2)COC1=O)OCC1c2ccccc2-c2ccccc21,-2.32%
25,COc1ccc(S(=O)(=O)N2CCN(CC(=O)N3CCOCC3)CC2)cc1OC,-0.603%
26,CC(C#N)OC(=O)c1cccnc1SCC(=O)Nc1ccc2c(c1)OCO2 (stereo not given),0.605%
27,Cc1csc2nc(COC(=O)c3cccc(N(C)C)c3)cc(=O)n12,0.859%

row,Structure (SMILES),inhibition
1,C[C@]12CC[C@H](O)CC1=CCC1C2CC[C@@]2(C)C1CC[C@@H]2NC(=O)CCC(=O)O (stereo not given in full),-0.89%
2,O=C(Nc1cccc(S(=O)(=O)N2CCCCC2)c1)c1cncc(Br)c1,-0.246%
3,CCc1cccc(CC)c1NC(=S)Nc1ccc2cn[nH]c2c1,24.8%
4,C[C@H](CO)N1C[C@H](C)[C@@H](CN(C)S(=O)(=O)c2ccc(F)cc2)Oc2ccc(NC(=O)CCC(F)(F)F)cc2C1=O,-3.43%
5,CC(C)C[C@H](CO)Nc1nc(N(C)c2cccc(Cl)c2)c2ncn(C(C)C)c2n1,-0.739%
6,O=C1CCC/C=C\C[C@@H](CC(=O)N(CCO)Cc2ccccc2)C(=O)NCCO1,-0.894%
7,Cn1nnnc1SCC(=O)Nc1sccc1C(N)=O,0.459%
8,CCCCCCSc1ccc(-c2nc3ccc(Cl)cn3c2NCc2ccccc2)cc1,-0.955%
9,O=C(CSc1nccn1-c1cccc(F)c1)NC1CCCC1,0.473%
10,CCOC(=O)[C@@H]1[C@H]2COc3ccc(Br)cc3[C@H]2N2C(=O)N(c3ccc(C)cc3)C(=O)[C@@]12C,-0.0883%
11,O=C(COC(=O)CSc1ccccc1)Nc1ccc(F)cc1F,-1.54%
12,O=C1OC[C@@H]2CCCN2C(=O)[C@H](CC(=O)N(CCO)Cc2ccccc2)C/C=C\CC[C@@H]1Cc1ccc(F)cc1,-0.762%
13,O=C(COC(=O)c1cccnc1Cl)NC(=O)NC1CCCCC1,-0.374%
14,CCN(C(=O)CSc1cccc[n+]1[O-])c1ccccc1,-2.46%
15,CN(CCc1ccccc1)C(=O)c1cccc(NC(=O)Cc2ccc([N+](=O)[O-])cc2)c1,0.236%
16,COCC(C)n1c(SCC(=O)NC2CCCCC2C)nc2ccccc2c1=O (stereo not given),1.21%
17,C[C@H](NS(=O)(=O)c1ccc(Cl)cc1)C(=O)OCC(=O)N1CCOCC1,-1.2%
18,CCC(CO)Oc1cc(NCc2ccccc2)c2ncn(C3CCCC3)c2c1 (stereo not given),3.27%
19,COc1cc(C=NNC(=O)c2cccnc2)ccc1OC(=O)c1ccccc1F,-0.897%
20,Cc1ccc(C2(C)NC(=O)N(CC(=O)N3CC(=O)Nc4ccccc43)C2=O)cc1 (stereo not given),-1.43%
21,CCn1c(=O)c([N+](=O)[O-])c(NCc2ccc3c(c2)OCO3)c2ccccc21,2.57%
22,Cc1occc1C(=O)Nc1cccc(S(=O)(=O)N2CCOCC2)c1,-0.0898%
23,C=CCC[C@@H](Cc1ccc(F)cc1)C(=O)O[C@H](CNC(=O)[C@H](CC=C)CC(=O)N(CCO)Cc1ccccc1)c1ccccc1,-2.71%
24,Cn1c(N)c(C(=O)COC(=O)c2ccc3ccccc3c2)c(=O)n(C)c1=O,-1.35%
25,Cc1ccc(S(=O)(=O)Nc2ccc(F)c(S(=O)(=O)N3CCOCC3)c2)cc1,-2.74%
26,COc1ccc(C(=O)COC(=O)C(O)c2ccccc2)c(OC)c1 (stereo not given),-0.118%
